# Reference: the supplement of paper PMC6555819
# Experiments:
# Test in all cases: PBM binding z-score (relative to random genomic background probes); higher = stronger binding; sequences stand for … in GC…GCGATTGACAGCGTAGAATGAAGG
# [1] = system: FXR:RXRa (NR concentration 270 nM, RXRa partner concentration 90 nM)
# Method in brief: (§1)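 Random background probes are the reference for binding z-scores. These scores derive from regression-normalized fluorescence on custom Agilent 4×180K protein-binding microarrays incubated 1 h with ligand-free nuclear receptor dimers. Binding was detected with antibodies against each partner (one per run).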
# [2] = system: LXRa:RXRa (NR concentration 270 nM, RXRa partner concentration 90 nM)
# Method in brief: as §1
# [3] = system: LXRa homodimer (NR concentration 270 nM)
# Method in brief: as §1
# [4] = system: LXRb:RXRa (NR concentration 270 nM, RXRa partner concentration 90 nM)
# Method in brief: as §1
# [5] = system: LXRb homodimer (NR concentration 270 nM)
# Method in brief: as §1
# [6] = system: PPARa:RXRa (NR concentration 270 nM, RXRa partner concentration 90 nM)
# Method in brief: as §1
# [7] = system: PPARg:RXRa (NR concentration 180 nM, RXRa partner concentration 90 nM)
# Method in brief: as §1
# [8] = system: PPARg:RXRa 270nM:90nM, anti-RXR (NR concentration 270 nM, RXRa partner concentration 90 nM)
# Method in brief: as §1
# [9] = system: PPARg:RXRa 30nM:10nM, anti-RXR (NR concentration 30 nM, RXRa partner concentration 10 nM)
# Method in brief: as §1
# [10] = system: PPARg:RXRa 90nM:30nM, anti-RXR (NR concentration 90 nM, RXRa partner concentration 30 nM)
# Method in brief: as §1
# [11] = system: PPARg:RXRa DBDmut IVT, anti-RXR (DBD mutation: RXRa K156A/R161A, NR concentration 270 nM, RXRa partner concentration 90 nM)
# Method in brief: as §1
# [12] = system: PPARg:RXRa IVT, anti-PPARg (NR concentration 270 nM, RXRa partner concentration 90 nM)
# Method in brief: as §1
# [13] = system: PPARg DBDmut:RXRa IVT, anti-PPARg (DBD mutation: PPARg1 K132A/R137A, NR concentration 270 nM, RXRa partner concentration 90 nM)
# Method in brief: as §1
# [14] = system: PPARg DBDmut IVT, anti-PPARg (DBD mutation: PPARg1 K132A/R137A, NR concentration 270 nM)
# Method in brief: as §1
# [15] = system: PPARg homodimer (NR concentration 180 nM)
# Method in brief: as §1
# [16] = system: PXR:RXRa (NR concentration 270 nM, RXRa partner concentration 90 nM)
# Method in brief: as §1
# [17] = system: PXR homodimer (NR concentration 270 nM)
# Method in brief: as §1
# [18] = system: RARa:RXR (NR concentration 270 nM, RXRa partner concentration 90 nM)
# Method in brief: as §1
# [19] = system: RARa homodimer (NR concentration 270 nM)
# Method in brief: as §1
# [20] = system: RARb:RXRa (NR concentration 270 nM, RXRa partner concentration 90 nM)
# Method in brief: as §1
Sequence,PBM binding z-score [1],PBM binding z-score [2],PBM binding z-score [3],PBM binding z-score [4],PBM binding z-score [5],PBM binding z-score [6],PBM binding z-score [7],PBM binding z-score [8],PBM binding z-score [9],PBM binding z-score [10],PBM binding z-score [11],PBM binding z-score [12],PBM binding z-score [13],PBM binding z-score [14],PBM binding z-score [15],PBM binding z-score [16],PBM binding z-score [17],PBM binding z-score [18],PBM binding z-score [19],PBM binding z-score [20]
TCGAGTAGGTTACCAATGGGGCCTTCAGCTTTCT,-0.184,0.128,-0.933,-0.0136,-1.01,0.918,-0.264,0.957,0.922,0.958,3.36,2.22,-0.652,-1.23,-0.653,-0.289,-1.01,0.0831,-1.27,0.653
CCTAGCAGGCCAGGGCCACTCAAGCATTTCGCTT,-0.787,-0.944,-0.625,-1.04,-1.61,-0.638,-0.367,-1.16,-1.24,-1.48,-0.0979,-0.384,-1.54,-0.795,-0.711,-1.11,-0.775,-0.903,-0.897,0.21
GCTCGGAGGACAAGGTCAGAGCGTTGTCCGTAGA,2.18,1.74,-0.229,1.46,-0.608,2.61,0.378,1.37,-0.49,0.635,-0.242,0.658,-1.14,-1.68,0.169,1.68,-0.131,2.07,-0.539,3.4
GGAACGAGGGGATTCGAGTTGATAGCATGGCGAT,-0.431,-0.53,-0.577,-0.641,-0.654,-0.413,0.315,-0.471,-0.474,-0.523,0.388,-0.0839,-1.62,-0.321,-1.3,0.0775,-0.14,-0.588,-0.71,-0.414
GCTTGTAGATCAAGGCTAAGAAAGACTAAGCTAA,-1.48,-0.741,-0.903,-0.837,-0.875,-0.665,-0.447,-0.418,-0.329,-0.359,0.902,-0.107,-0.0292,-0.466,-1.05,-0.743,-0.42,-0.679,-0.656,-0.482
CGTCAAAGTTCAACTAAGGTAAAGTAAAGCACGC,6.88,6.38,3.13,4.16,2.1,5.3,4.8,5.57,2.59,4.36,0.496,2.11,0.89,1.16,3.47,5.32,2.92,4.16,2.06,5.39
CCTAGTTGCTCAGGAGGTCACACACCGGATATGA,3.45,3.66,2.47,3.74,0.953,4.23,1.96,2.65,0.83,1.79,0.887,2.47,0.559,1.01,3.26,4.39,1.59,4.49,2.6,3.64
TTACCAAGGTGAAGGTCGTTTATCCCTCTGTAGA,1.45,1.55,0.229,1.54,-0.0351,2.47,2.42,3.95,1.78,3.31,2.02,3.38,0.35,0.225,0.696,1.7,0.623,1.65,-0.48,2.2
AGAATGAGGTTACCAAAGATCCGGGAAACGCTTG,1.58,2.04,-0.0971,1.33,-0.177,3.23,2.5,2.84,0.971,2.13,3.81,3.61,0.821,0.35,0.752,0.78,-0.0527,1.76,0.0139,2.05
TCTTGTAGATCAAGCAGGTTAAGTAAGCCTGAGT,0.318,0.3,-0.426,0.29,-0.426,0.576,-0.618,1.2,2.3,1.78,1.68,0.377,0.298,-0.27,0.192,0.295,0.247,0.198,-0.203,0.138
TCATATAGGTAAACAGGAGAAAGTCCGTAAGTTA,0.871,0.628,-0.02,0.291,-0.116,0.987,1.23,2.26,3.93,3.07,4.08,2.77,0.715,0.615,0.67,0.188,0.377,0.0372,0.767,0.292
ATCTCTAGATAAAGTTCAGTGAAAGATCGATAGA,0.465,1.1,1.05,0.684,0.314,1.48,2.39,3.45,1.46,3.1,-0.492,0.294,0.931,0.898,0.994,1.36,1.39,0.786,1.06,2.17
CCGACTGGCGCATAAGGTTACCATAAGCCAGCCC,0.387,1.91,-0.184,0.848,-0.921,0.659,0.557,0.0532,-0.553,-0.235,-0.22,-0.617,-0.674,-0.756,0.0825,0.285,-0.103,0.776,0.248,0.721
CGAGACAGGTGAGAAGGTAACTCAGCCTCGATTA,-0.0468,-0.124,-0.337,-0.343,-0.761,0.591,0.452,0.452,-0.196,0.138,0.944,0.575,-0.719,-0.428,0.307,-0.433,-0.255,-0.528,-0.321,0.602
ATCTCTAGGTACCAAGTTCAGTGAAAGAGAGGAC,0.701,0.609,0.346,0.651,0.845,0.892,0.678,1.23,0.604,1.03,0.464,0.878,1.07,0.989,0.548,1.42,1.37,0.711,0.57,1.28
